# Measured values from PubChem BioAssay (NCI).
# The panel holds about 83,000 compounds, 20% with a hit somewhere; the sample as a whole holds those more often.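 48-hour exposure, single concentration, 96-well plates; percent growth endpoint where 0 means no net growth. Active: below 10.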 A number with no mark means an inactive call. Calls of active or inactive are those of the source.
# Tested on: HL-60(TB) leukemia
# Test: NCI-60 one-dose screen, 48 h (100 = growth as untreated, 0 = no growth, -100 = all killed)
# Settings: 10 µM unless noted
row,SMILES,growth
1,CC(C)CCSC1=CC(=O)c2ccccc2C1=O,13.3%
2,CC[C@@H]1C(=O)N(C)c2cnc(Nc3ccc(C(=O)NC4CCC(N5CCN(CC6CC6)CC5)CC4)cc3OC)nc2N1C(C)C (stereo not given in full),-48.5% (active)
3,C=CCCC(=O)N1C=CC(=O)[C@H](O)[C@@H]1/C=C/c1ccccc1,32.2% [100 µM]
4,O=c1c2cccc3c(Nc4ccc(Br)cn4)ccc(c32)c2nc3ccccc3n12,128%
5,CN1/C(=C\C=C\C2=[N+](C)c3ccccc3C2(C)C)C(C)(C)c2ccccc21,-22.5% (active)
6,CN(c1ncccc1CNc1nc(Nc2ccc3c(c2)CC(=O)N3)ncc1C(F)(F)F)S(C)(=O)=O,-40% (active)
7,COc1ccc(-c2nc(C#N)c(NCC(c3ccco3)N3CCCC3)o2)cc1 (stereo not given),-14.1% (active)
8,CC/C=C\C/C=C\C[C@H]1C/C=C2/C(=O)C=C[C@H]2C/C=C\CCC(=O)O1,-5.31% (active)
9,C[C@H](c1nc2ccc(C#N)cc2[nH]1)[C@H]1CC[C@H]2[C@@H]3CCC4=CC(=O)CC[C@]4(C)[C@H]3CC[C@]12C,56.3%
10,NC(=O)c1cnc(Nc2cccc(N)c2)nc1NCCCNC(=O)C1CCC1,55.2%
11,CC(=O)N(C)N=Nc1ccc(C)cc1,117%
12,CCNc1ncnc2c1cnn2C1CCCO1 (stereo not given),92.5%
13,CC(C)(C)c1cc(-c2nc3ccc(N4CCN(CCO)CC4)cc3[nH]2)cc(C(C)(C)C)c1O,63.5%
14,O=C1CCC(c2c(O)cc(O)c3c(=O)c(O)c(-c4ccc(O)c(O)c4)oc23)N1 (stereo not given),87%
15,Clc1ccc(C2=Nn3c(nnc3-c3cc(Cl)cc(Cl)c3Cl)SC2)cc1,-15% (active)
16,CCN(CC)CCCNc1cc(OC)cc2cccnc12,94.7%
17,COC(=O)[C@H](Cc1cn(C)cn1)NC(=O)[C@@H](NC(=O)Nc1cc(C(F)(F)F)cc(C(F)(F)F)c1)C(C)C,-73.5% [100 µM] (active)
18,O=S(=O)(NCCNc1nccc(-c2c(-c3cccc(O)c3)nc3sccn23)n1)c1ccc(F)cc1,86.5%
19,CS(=O)(=O)Nc1cc(-c2ccc3ncnc(Nc4ccc(OCc5ccccn5)c(Cl)c4)c3c2)cnc1Cl,4.82% (active)
20,NC(=O)SCC(=O)Nc1ccc(S(N)(=O)=O)cc1,103%

row,SMILES,growth
1,Cc1nc2sc(C(=O)Nc3cccc(Br)c3)c(N)c2cc1C(O)c1ccccc1 (stereo not given),-27.4% (active)
2,CCCCCCCCCCCCN1C(C)=CS/C1=C\C=C\c1scc(C)[n+]1CCCCCCCCCCCC,-32.3% (active)
3,N[C@H](CS)C(=O)O,109%
4,CC(C)(C)CC(C)(C)Nc1c(-c2ccc(C(F)(F)F)cc2)nc2cnccn12,79.4%
5,CCOC(=O)/C(=C/c1ccccc1)C(=O)c1ccccc1,34.5%
6,COc1ccc(/C=C/C(=O)c2ccc(-n3cc(CN4CCN(c5cc6c(cc5F)c(=O)c(C(=O)O)cn6C5CC5)CC4)nn3)cc2)cc1OC,45.1%
7,Cc1c(C(=O)Nc2nc(-c3ccccc3)cs2)nnn1-c1cccc2ccccc12,54.4% [50 µM]
8,N#Cc1cnn2c(-c3ccc(Cl)cc3)nc(NCCc3ccccc3)nc12,85.1%
9,O=C(Nc1ccc(F)cc1)Nc1ccc(NC(=O)c2cc(Cl)nc3ccccc23)cc1,63.9%
10,N#CC[C@H](C1CCCC1)n1cc(-c2ncnc3[nH]ccc23)cn1,97.7%
11,COc1ccc(C2C(C#N)=C(N)Oc3c2sc2c(Br)cccc32)cc1 (stereo not given),-9.13% (active)
12,Cc1ccc2c(c1)C(C)Cc1c(ncnc1-n1cnc3cc(C)ccc31)N2C (stereo not given),-22% (active)
13,NC1=NN=C2N(N)C(=O)c3cnn(-c4ccccc4)c3N2c2nc(-c3ccccc3)cc(-c3ccccc3)c21,105%
14,Cc1cc(N2CCCCC2)nc(N(CCNc2ccnc3cc(Cl)ccc23)Cc2ccco2)n1,-46.3% (active)
15,CN1C(=O)N(C)C2C1NN=c1s/c(=C\c3ccc(C(F)(F)F)cc3)c(=O)n12 (stereo not given),-6.25% (active)
16,Cc1cccc(Cc2cnc(NC(=O)CCc3ccc(C)o3)s2)c1,-41.5% (active)
17,O=C(NCCCl)NCCN1c2nc3ccccc3cc2Sc2cc3ccccc3nc21,24.3%
18,COc1cc2c(=O)n(CCN(C)C)c3c4cc5c(cc4ccc3c2cc1OC)OCO5,8.03% (active)
19,CO[C@H]1CC(c2ccc[nH]2)=N[C@]12O[C@@H](C)C[C@@H]1CCCCCCCc3ccc([nH]3)[C@H]12,17.5%
20,Nc1ncccc1O,51.6%
